The full ranking holds about 2,900 compounds; the median of “NF-kB SEAP reporter activity, fold change vs agonist alone” is about 0.99, and the highest 2% start at about 2.6. The full list was thinned out, with the highest values kept by preference.

Assay [1] has as its system RAW-Dual. In words: NF-kB SEAP reporter activity, fold change vs agonist alone; higher = enhanced NF-kB activity. To be noted: library stock concentration (final ~1000-fold dilution): 10 mM. An outline of the steps:
(§1)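 Cytotoxic wells were those whose IncuCyte confluency was below 70% of agonist controls in both mask sets. The cells were RAW-Dual macrophages at 50,000 cells/well in DMEM on 384-well plates, dosed with 50 nL of library stock by pin tool, stimulated with a PRR agonist 1 h later, and kept at 37 °C, 5% CO2 for 20 hours. IRF and NF-κB reporter activity, as fold change over agonist-alone wells, came from supernatant read by QuantiLuc luminescence and QuantiBlue absorbance, respectively.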

In assay [2] the test system is RAW-Dual. In words: NF-kB SEAP reporter activity, fold change vs agonist alone; cytotoxicity flag (confluency mask): not cytotoxic; higher = enhanced NF-kB activity. The method, boiled down: as §1
In assay [3] the test system is RAW-Dual. In words: NF-kB SEAP reporter activity, fold change vs agonist alone; cytotoxicity flag (confluency mask): cytotoxic (confluency <70% of control); higher = enhanced NF-kB activity. The method, boiled down:
as §1

Where [4] appears, read: cytotoxicity flag (confluency mask): not cytotoxic, agonist: Imiquimod (TLR7) […].
[5] abbreviates: cytotoxicity flag (confluency mask): not cytotoxic, agonist: MPLA (TLR4) […].
[6] abbreviates: agonist: ODN 1826 (TLR9) 0.5 ug/mL.
The mark [7] stands for this setting: agonist: Pam2CSK4 (TLR2/6) 0.1 ug/mL.
[8] abbreviates: agonist: Pam3CSK4 (TLR2/1) 0.1 ug/mL.

Regarding `C=CC(=O)Nc1ccc2ncnc(Nc3ccc(OCc4cccc(F)c4)c(Cl)c3)c2c1.Cc1ccc(S(=O)(=O)O)cc1`, the “NF-kB SEAP reporter activity” value is 0.818 in assay [1] (setting [4]) and 0.445 in assay [1] (setting [5]).

Turning to `CS(=O)(=O)CCNCc1ccc(-c2ccc3ncnc(Nc4ccc(OCc5cccc(F)c5)c(Cl)c4)c3c2)o1`, the “NF-kB SEAP reporter activity” value is 2.12 in assay [1] (setting [4]) and 2 in assay [1] (setting [5]).

Consider `Cc1cc(Nc2ncnc3ccc(-c4ccc(CNCCS(C)(=O)=O)o4)cc23)ccc1Oc1ccn2ncnc2c1` (library stock concentration (final ~1000-fold dilution): 10 mM), for which the “NF-kB SEAP reporter activity” value in assay [2] (agonist: LPS (TLR4) 0.1 ug/mL) worked out at 2.19; in assay [2] (setting [6]), 0.229; in assay [2] (setting [7]) it was 0.997; in assay [2] (setting [8]), 0.811.

Turning to `CS(=O)(=O)CCNCc1ccc(-c2ccc3ncnc(Nc4ccc(OCc5cccc(F)c5)c(Cl)c4)c3c2)o1.Cc1ccc(S(=O)(=O)O)cc1.Cc1ccc(S(=O)(=O)O)cc1.O`, the “NF-kB SEAP reporter activity” value in assay [1] (setting [5]) was found to be 1.99.

Consider `CC1COC(Nc2ccc3ncnc(Nc4ccc(OCc5nccs5)c(Cl)c4)c3c2)=N1` (centres undefined) (library stock concentration (final ~1000-fold dilution): 10 mM), for which the “NF-kB SEAP reporter activity” value in assay [2] (agonist: LPS (TLR4) 0.1 ug/mL) came out at 0.991; in assay [2] (setting [6]), 0.507; in assay [2] (setting [7]) it was 0.602; in assay [2] (setting [8]), 0.911.

Consider `C=CC(=O)Nc1ccc2ncnc(Nc3ccc(OCc4cccc(F)c4)c(Cl)c3)c2c1.Cc1ccc(S(=O)(=O)O)cc1` (library stock concentration (final ~1000-fold dilution): 10 mM), for which the “NF-kB SEAP reporter activity” value in assay [2] (agonist: LPS (TLR4) 0.1 ug/mL) is 0.275; in assay [2] (setting [6]), 0.575; in assay [2] (setting [7]) it was 0.254; in assay [2] (setting [8]) it was 0.377.

Consider `CS(=O)(=O)CCNCc1ccc(-c2ccc3ncnc(Nc4ccc(OCc5cccc(F)c5)c(Cl)c4)c3c2)o1.Cc1ccc(S(=O)(=O)O)cc1.Cc1ccc(S(=O)(=O)O)cc1.O` (library stock concentration (final ~1000-fold dilution): 10 mM), for which the “NF-kB SEAP reporter activity” value came to 1.96 in assay [2] (agonist: LPS (TLR4) 0.1 ug/mL), 0.24 in assay [2] (setting [6]), 0.755 in assay [2] (setting [7]) and 0.786 in assay [2] (setting [8]).

With `CS(=O)(=O)CCNCc1ccc(-c2ccc3ncnc(Nc4ccc(OCc5cccc(F)c5)c(Cl)c4)c3c2)o1.Cc1ccc(S(=O)(=O)O)cc1.Cc1ccc(S(=O)(=O)O)cc1`, the figures for the “NF-kB SEAP reporter activity” value in assay [1] (setting [4]) and in assay [1] (setting [5]) were 1.68 and 1.56, respectively.

With `CC1COC(Nc2ccc3ncnc(Nc4ccc(OCc5nccs5)c(Cl)c4)c3c2)=N1` (centres undefined), the “NF-kB SEAP reporter activity” value in assay [1] (setting [4]) turned out to be 1.28; in assay [1] (setting [5]) it was 1.03.

For the compound `Cc1cc(Nc2ncnc3ccc(-c4ccc(CNCCS(C)(=O)=O)o4)cc23)ccc1Oc1ccn2ncnc2c1`, the “NF-kB SEAP reporter activity” value in assay [1] (setting [4]) is 1.08; in assay [1] (setting [5]), 1.53.

For `CS(=O)(=O)CCNCc1ccc(-c2ccc3ncnc(Nc4ccc(OCc5cccc(F)c5)c(Cl)c4)c3c2)o1.Cc1ccc(S(=O)(=O)O)cc1.Cc1ccc(S(=O)(=O)O)cc1` (library stock concentration (final ~1000-fold dilution): 10 mM), the “NF-kB SEAP reporter activity” value in assay [2] (agonist: LPS (TLR4) 0.1 ug/mL) turned out to be 4.16; in assay [2] (setting [6]) it was 0.272; in assay [2] (setting [7]) it was 0.851; in assay [2] (setting [8]), 1.14.

Regarding `CS(=O)(=O)CCNCc1ccc(-c2ccc3ncnc(Nc4ccc(OCc5cccc(F)c5)c(Cl)c4)c3c2)o1` (library stock concentration (final ~1000-fold dilution): 10 mM), the “NF-kB SEAP reporter activity” value was found to be 2.56 in assay [2] (agonist: LPS (TLR4) 0.1 ug/mL), 0.324 in assay [2] (setting [6]), 0.657 in assay [2] (setting [7]) and 1.19 in assay [2] (setting [8]).

For the compound `CCCC1CC(C(=O)NC(C(C)Cl)C2OC(SC)C(O)C(O)C2O)N(C)C1` (centres undefined) (library stock concentration (final ~1000-fold dilution): 10 mM), the “NF-kB SEAP reporter activity” value amounted to 1.14 in assay [2] (agonist: LPS (TLR4) 0.1 ug/mL), 1.04 in assay [2] (setting [6]), 1.04 in assay [2] (setting [7]) and 1.17 in assay [2] (setting [8]).

Turning to `CCCC1CC(C(=O)NC(C(C)Cl)C2OC(SC)C(O)C(O)C2O)N(C)C1` (centres undefined), the “NF-kB SEAP reporter activity” value is 1.02 in assay [1] (setting [4]) and 1.07 in assay [1] (setting [5]).

Regarding `COc1cccc2c1C(=O)c1c(O)c3c(c(O)c1C2=O)CC(O)(C(C)=O)CC3OC1CC(N)C(O)C(C)O1.Cl` (centres undefined), the “NF-kB SEAP reporter activity” value is 0.365 in assay [1] (cytotoxicity flag (confluency mask): cytotoxic (confluency <70% of control), agonist: Imiquimod (TLR7) […]) and 0.213 in assay [1] (cytotoxicity flag (confluency mask): cytotoxic (confluency <70% of control), agonist: MPLA (TLR4) […]).

Take `COc1cccc2c1C(=O)c1c(O)c3c(c(O)c1C2=O)CC(O)(C(C)=O)CC3OC1CC(N)C(O)C(C)O1.Cl` (centres undefined) (library stock concentration (final ~1000-fold dilution): 10 mM): the “NF-kB SEAP reporter activity” value in assay [3] (agonist: LPS (TLR4) 0.1 ug/mL) is 0.249; in assay [3] (setting [6]) it was 0.191; in assay [3] (setting [7]), 0.0932; in assay [3] (setting [8]), 0.195.

Take `CC1CN(CC(Cc2ccccc2)C(=O)NCC(=O)O)CCC1(C)c1cccc(O)c1` (centres undefined) (library stock concentration (final ~1000-fold dilution): 10 mM): the “NF-kB SEAP reporter activity” value in assay [2] (agonist: LPS (TLR4) 0.1 ug/mL) worked out at 1.51; in assay [2] (setting [6]), 1.01; in assay [2] (setting [7]) it was 0.937; in assay [2] (setting [8]), 0.609.

For the compound `CC1CN(CC(Cc2ccccc2)C(=O)NCC(=O)O)CCC1(C)c1cccc(O)c1` (centres undefined), the “NF-kB SEAP reporter activity” value in assay [1] (setting [4]) turned out to be 1.03; in assay [1] (setting [5]), 1.01.

On to `Cn1cc(Nc2nccc(N3CC4CCC(C3)N4C(=O)C3CC3(F)F)n2)cn1` (centres undefined), for which the “NF-kB SEAP reporter activity” value came out at 1.19 in assay [1] (setting [4]) and 0.995 in assay [1] (setting [5]).

As for `Cn1cc(Nc2nccc(N3CC4CCC(C3)N4C(=O)C3CC3(F)F)n2)cn1` (centres undefined) (library stock concentration (final ~1000-fold dilution): 10 mM), the “NF-kB SEAP reporter activity” value in assay [2] (agonist: LPS (TLR4) 0.1 ug/mL) amounted to 0.973; in assay [2] (setting [6]), 1.3; in assay [2] (setting [7]), 1.69; in assay [2] (setting [8]) it was 2.02.

The values above are taken from the supplement of paper PMC10037445.
